Screening data: PubChem, National Center for Advancing Translational Sciences (NCATS)
Pf Dd2 growth: blocks in vitro growth of P. falciparum Dd2; AID 1347417; hit rate 4.3% among 120,000; Potency, µM (series often up to 28.9 µM), for the others: at the top dose activity, negative = inhibition, usual class: inhibitors; P. falciparum Dd2 growth, SYBR Green, 72 h; active = well fitted inhibition curve with a large enough effect;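 note: plate controls were DMSO vehicle for no effect and reference drug for full effect; nearly all actives have a fitted effect of over 65% in size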
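Readout: SYBR Green fluorescence, 485 nm excitation, 535 nm emission, after ~16 h lysis at 37C. Before that, Dd2-infected red cells (2.5% hematocrit) grew 72 h with compound, 29 uM top final concentration.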
Active calls of the source: *; i = inactive; [ ] = remark or other dose. Only a selection was taken, and hits are over-represented in it overall. Potency is the fitted concentration of half-maximal effect.

SMILES	Pf Dd2 growth
Cc1ccc(C(=O)NC2CCN(C(=O)N3CC4CC(C3)[C@H]3CCCC(=O)N3C4)CC2)cc1 (stereo partly drawn)	i
CN1CCCCCCN(S(=O)(=O)c2cccs2)CCC1=O	-20.2%
C#CCN(C)C(=O)[C@@H]1CCCN1[C@@H](C(=O)NC)c1ccccc1	-7.6%[44.1 µM]
COc1cccc(S(=O)(=O)N2CCC(CC(=O)NCc3ccccc3)C2)c1 (stereo not drawn)	i
O=C(c1ccc(Cn2ccnc2)o1)N1CCC2(CC1)NCCc1c2[nH]c2ccccc12	12.6µM*
O=C(O)Cn1nc(COc2ccc(F)cc2)nc1CN1CCCCCC1=O	-0.5%
O=C(CCc1ccccc1)NCCC1CCN(C(=O)Nc2ccccc2)CC1	i
CCc1nc(C)c(C(=O)N2CCC3(CC2)CC(c2ccccc2)CN(CC)C3)o1 (stereo not drawn)	i
COc1cccc(CCC(=O)N2C[C@@H](CO)[C@H](c3ccncc3)C2)c1	-28.8%
COc1ccccc1CN1CCCC(CN(CCN(C)C)C(=O)c2cc(C(C)C)no2)C1 (stereo not drawn)	i
CC(C)N[C@H]1C[C@@H](Cc2cc(CCO)on2)C1(C)C	-8.7%[44.1 µM]
CC1CCN(C(=O)CSc2nnc(-c3ccccc3Cl)o2)CC1	-13.3%
Cc1ccn2c(Nc3ccc(C(C)C)cc3)c(-c3cccs3)nc2c1	11.2µM*
O=C(Cn1nc2c(cc1=O)CCCCC2)N[C@@H](C(=O)O)c1ccccc1	2.0%
CC(=O)Nc1ccc(S(=O)(=O)N[C@H]2CO[C@H]3[C@@H]2OC[C@H]3OC(=O)Nc2ccc(Oc3ccccc3)cc2)cc1	6.31µM*
CC(=O)NC1(C)CCN(Cc2ccc(-c3ccc4c(ccn4C)c3)cc2)C1 (stereo not drawn)	10µM*
Fc1ccc(N2CCN(Cc3nnc(-c4ccccc4Cl)o3)CC2)cc1	2.4%
CCNC(=O)c1c(C)oc2c1CN(Cc1sccc1C)CC2	11.2µM*
O=C(Cc1cccc(Cl)c1)N1CCC(c2nn(Cc3ccccc3)c(=O)[nH]2)CC1	i
OCc1cc2n(n1)CCCN(Cc1cccc(OCc3ccccn3)c1)C2	6.5%
COCCn1c(C)cnc1CC1CCN(C(=O)c2ccc(OC)nc2)CC1	16.3%
COc1ccc(C(=O)Nc2ccc([C@H]3OCC(=O)N[C@@H]3CO)cc2)cc1	-9.8%[44.1 µM]
CC(C)c1noc(-c2cn(C3CCN(C(=O)c4cccc(OC(F)(F)F)c4)C3)nn2)n1 (stereo not drawn)	140.6%
COc1ccccc1C(=O)N[C@@H]1CN(Cc2ccncc2)C[C@H]1CN(C)C	-20.6%
CCOC(=O)c1c(NC(=O)c2cc3ccccc3c(=O)o2)sc2c1CCC(C)C2 (stereo not drawn)	34.1%
SMILES	Pf Dd2 growth
CC(=O)N(C)Cc1ccccc1C(F)(F)F	-2.4%[44.1 µM]
O=C1NCCCCCCN(C(=O)CC(F)(F)F)[C@H]2C[C@H](c3nc(-c4cccnc4)no3)C[C@@H]12	i
COc1ccc2c(CNC3CCCCCC3)c(C(=O)O)n(Cc3ccc(C)cc3)c2c1	8.91µM*
COc1ccccc1-c1cc2c(ccn2Cc2ccncc2)c(N2CCOCC2)n1	-2.8%[44.1 µM]
Cc1ccc(CN2CC[C@H]3C(=O)NCCCCCCN(Cc4ccncc4)[C@@H]3C2)o1	-13.1%
CCn1ncc(N2CCC(NC(=O)Cc3cccc(F)c3)CC2)cc1=O	i
COc1ccc(C(=O)NC2CCN(c3cc(C(F)(F)F)nc(C)n3)CC2)c(C)c1	-2.9%
Cc1cc2cc(-c3c(C)noc3C)nc(Nc3ccccc3)c2o1	-28.5%[44.1 µM]
COC(=O)c1cc2sc(C)cc2n1Cc1ccccc1	-6.8%
CCn1ncc(CN2CCC(N3C(=O)C4(CCCC4)C3c3scnc3C)CC2)c1C (stereo not drawn)	i
NC(=O)c1ccc(-c2nccc(N3CCC(O)CC3)n2)cc1Cl	-10.0%
O=C(CSc1nc(-c2cccc(F)c2)[nH]c1-c1ccccc1)Nc1ccc2c(c1)OCCO2	11.2µM*
COc1ccc(C(=O)N2CCN(Cc3cn(-c4ccccc4)nn3)CC2)cc1	i
Cc1cc(C)n(CCC(=O)N2CC(F)(F)C[C@H]2c2nc(C)no2)n1	-5.4%
CCOc1cccc(CNC(=O)[C@@]23CCCC[C@H]2N(C)C(=O)CC3)c1	6.7%
CCOc1ccccc1NC(=O)N1c2ccccc2CC1c1nc(C2CC2)no1 (stereo not drawn)	93.1%[5.79 µM]
CC(=O)c1ccc(NC(=O)CCSc2nc(-c3ccco3)cc(C(F)(F)F)n2)cc1	-6.1%
O=C(NC1CC1)C1(CCO)CC12CCOCC2 (stereo not drawn)	19.9%
CC(C)C[C@@H]1N[C@H](C(=O)NCCN(C)C)Cc2cn(Cc3ccccn3)c3cccc1c23	-18.8%[44.1 µM]
O=C1CCN(S(=O)(=O)c2ccccc2)CCCN(C(=O)Cc2cccc(F)c2)CCN1	-12.9%
COc1ccc(-n2nc(C(=O)Nc3cccc(C)n3)c3c4ccccc4n(C)c3c2=O)cc1	i
O=C(c1c(OCC2CC2)cc(=O)n2c1CCOCC2)N1CCN(c2ncccn2)CC1	10.1%
COc1ccc(NC(=O)COc2cccc(-c3nnc4n3CCCC4)c2)cc1OC	7.94µM*
COc1ccc(Nc2c(-c3ccco3)nc3cccc(C)n23)cc1	-18.3%
O=C1Nc2cc(Cl)ccc2C(=O)N2CC[C@H](NS(=O)(=O)c3cccs3)[C@@H]12	i
SMILES	Pf Dd2 growth
CCc1ccc(C(=O)N2CCC(Cc3nc(-c4ccc(F)cc4)no3)CC2)cc1	i
CCOC(=O)c1c(C)oc2nc(C)nc(NCCCN3CCN(c4ccc(F)cc4)CC3)c12	11.2µM*
COc1ccccc1CNC(=O)C1(CCO)CCN(Cc2ccccc2)C1 (stereo not drawn)	i
CN(Cc1ccccn1)C(=O)CC(c1cccc(O)c1)c1ccccc1Cl (stereo not drawn)	i
CN1CCN(C)C2(CCN(C(=O)c3cn4cc(Cl)ccc4n3)CC2)C1	-24.6%
COc1ccc(-c2nc(CSCC(=O)N3CCN(c4cc(Cl)ccc4C)CC3)c(C)o2)cc1	i
COc1ccc(Cn2c(C3CCN(C(=O)Cc4cccs4)CC3)n[nH]c2=O)cc1	19.1%
O=C1CC2CCN(Cc3cccc(Br)n3)CC2CCN1 (stereo not drawn)	i
CC(C)Cc1cc(C(=O)N2CCCC(C)(c3ccccc3)C2)no1 (stereo not drawn)	-24.8%
CCCN1CCN(C(=O)Cn2ncc3c4ccccc4n(Cc4cccc(Cl)c4)c3c2=O)CC1	11.2µM*
CCOc1ccc2ccccc2c1C(C(=O)O)N1CCN(CC2CC2)CC1 (stereo not drawn)	-0.2%
C=CCOc1cccc(-c2nnc(CCC(=O)NC(C)CC)c(=O)[nH]2)c1 (stereo not drawn)	i
COc1ccc(-c2noc([C@@H]3CCCN3C(=O)Cc3ccc(F)cc3)n2)cc1OC	-18.7%
CN(Cc1ccc(F)cc1)Cc1cncs1	-1.0%[44.1 µM]
N#Cc1cccc(C(=O)N2CCCN(S(=O)(=O)c3ccccc3)CCC(=O)NCC2)c1	8.7%
COc1ccc(CNC(=O)CSc2nc(-c3ccc(OC)cc3)cc(C(F)(F)F)n2)cc1	5.0%
CCOC(=O)CCNC(=O)N1CCC(N2C(=O)C3(CCCCC3)C2c2ccncc2)CC1 (stereo not drawn)	-0.9%
CN(C)S(=O)(=O)N1CCCN(Cc2ccncc2)C(c2ccccc2)CC(=O)NCC1 (stereo not drawn)	10µM*
COc1ccc(C2=NN(CC(=O)NCc3ccccc3Cl)C(=O)CC2)cc1	6.4%
